Test results reported in paper PMC10163288.
The list is a sample of the results. The hit rate among all sequences tested is not known here.

B1: il10ra_site1_normal_mot_HHH_b2_06090_af2_000000001_0001_1_19_H_._HHH_b1_07022_0001_0000500035_0000001_0 (protein)
chain: SSSSSQEVAELIIEAFRLLLRGDEEEVERLLEELKELAEELNDPALRRLVEILEEAIKAASSSSS
B2: il10ra_site1_sap_19_mot_HHH_b2_07521_000000141_0001_20_37_H_._HHH_b1_07537_af2_0001_0000400008_0000001_0_0001 (protein)
chain: SSSSSDEERLEELLEELKELLEEGDRERFLRVALEVLRLAFQSSDEEALQAVWRLVKKWGSSSSS
B3: il10ra_site1_normal_mot_HHH_b1_03094_000000294_0001_1_20_H_._HHH_b1_05478_af2_0001_0000100005_0000001_0 (protein)
chain: SSSSDEENQEALELSLEALRLALRGDPEKAREVLEEAFELAERANNERLLRIIEELLEALHSSSS
B4: il10ra_site1_normal_mot_HHH_b1_06789_af2_000000041_0001_1_20_H_._HHH_b1_02788_0001_0000100006_0000001_0 (protein)
chain: SSSSDLEEEIEEAIEEARENGDELIVQILEILLRQIRRDGSPNARWLVRQVIKALKNLLENSSSS
B5: il10ra_site1_sap_24_mot_HHH_b2_06857_af2_000000179_0001_42_54_H_._HHH_b1_04179_af2_0001_0000200006_0000001_1_0001 (protein)
chain: SSSSSDATRELYRLSKEAAELLAEGNPEEAQRVAEEAFELAEEAGNRVLLHAIEHLLRDISSSSS
B6: il10ra_site1_normal_mot_HHH_b2_07521_000000141_0001_20_37_H_._HHH_b1_01332_0001_0000100002_0000001_0_af2pred_0001 (protein)
chain: SSSSDEEEKRLRLALRLARFLIEQGDEEAARKLLEWIRELAKRANDEEALEEAQRLLEEVGSSSS
B7: il10ra_site1_normal_mot_HHH_b1_01879_000000050_0001_1_18_H_._HHH_b1_04021_0001_0000200009_0000001_0_af2pred_dldesign_0_af2pred (protein)
chain: SSSSSELDALLAALEAAVAAGDEAAVRELSVRVSRLALEANNKEVLKKVFDLMVDFYKKLSSSSS
B8: il10ra_site1_sap_20_mot_HHH_b1_05126_000000053_0001_38_52_H_._HHH_b2_05116_af2_0001_0000900047_0000001_0_0001 (protein)
chain: SSDEREELKEEVEEEVEKAVENKDPELVKEIIAKALMEAARLRDDQLSMAIIRIYARANQLLQSS
B9: il10ra_site1_normal_mot_HHH_b2_08144_af2_000000046_0001_38_52_H_._HHH_b1_00696_0001_0000600035_0000001_0 (protein)
chain: SSSSTEEIQRIMELLRRAAELLNEGNPEEAEKLIEEAEELVKEANDPLLEIQLRFLERDINSSSS
B10: il10ra_site1_sap_23_mot_HHH_b1_01233_000000085_0001_1_18_H_._HHH_b1_01214_0001_0000100002_0000001_0_0001 (protein)
chain: SSSSDEEHIEELARAVERQLEQLSKYDPRLLERLAEAARKALELWDEELAREIEELAKELLSSSS
B11: il10ra_site1_normal_mot_HHH_b2_00984_000000042_0001_1_20_H_._HHH_b2_02613_af2_0001_0000700025_0000001_0 (protein)
chain: SSSSSTEEEIEELIKKAEEAAENGDPRKAFELLAEASRYALELGDAELLQEIWELIKKLNSSSSS
B12: il10ra_site1_sap_23_mot_HHH_b1_03574_000000194_0001_1_18_H_._HHH_b1_05868_0001_0000200012_0000002_0_0001 (protein)
chain: SSSSSDRDELYELIEEALELLARGNPEEAERVLEEARELAEELGNRVFLVVIRFLLKDIKSSSSS
B13: il10ra_site1_normal_mot_HHH_b1_05056_000000217_0001_1_20_H_._HHH_b2_04285_0001_0000100002_0000001_0 (protein)
chain: SSSSDLEEEIERLEEELREARERGDKELALQLLLRLLRLAYETRDEELLRELWEIVRKLFSSSSS
B14: il10ra_site1_normal_mot_HHH_b1_04693_000000238_0001_19_36_H_._HHH_b2_06085_af2_0001_0000700026_0000002_0 (protein)
chain: SSSSSDQELYELIRELIELLLEGDEEEIERLEEEIEKLAKELNNRVLLFVARAARRLQEKSSSSS
B15: il10ra_site1_sap_20_mot_HHH_b1_08622_000000192_0001_23_40_H_._HHH_b2_06485_0001_0000100001_0000003_0_0001_af2pred_0001 (protein)
chain: SSSSSEFEEAIKAARESIEHALRLGDDEKVEQALRLLERLARDANDEEAEKFIEEVEELLSSSSS
B16: il10ra_site1_sap_11_mot_HHH_b1_00456_000000263_0001_1_17_H_._HHH_b2_06141_0001_0000200005_0000001_0_0001_af2pred_0001 (protein)
chain: SSSSDIAERLVELALEAARLAAERGDPEAVRRALEQAEHLAKLNNNPELEEEVKELEEELSSSSS
B17: il10ra_site1_sap_15_mot_HHH_b1_00814_af2_000000078_0001_43_57_H_._HHH_b2_00250_af2_0001_0000100010_0000001_0_0001_af2pred_0001 (protein)
chain: SSSSSRSAEEAIRRLLRAAKQLEDEERLKLAIRDALAAAEFLGNEELVEELRKILEELRSSSSSS
B18: il10ra_site1_sap_28_mot_HHH_b2_01776_000000118_0001_38_52_H_._HHH_b1_02755_0001_0000100001_0000001_0_0001_af2pred_0001 (protein)
chain: SSSSDEELLEHLLRALKQVVELGDEERAKLTIKFIKRLAELHNDEEVEKRLRELEELVEELSSSS
B19: il10ra_site1_normal_mot_HHH_b1_02809_af2_000000277_0001_40_57_H_._HHH_b1_00768_af2_0001_0000200008_0000001_0 (protein)
chain: SSSSSSDANETAARLIRAAYRGDEELFEELREELEELIERYGDPRLRLALQFAEALFRELSSSSS
B20: il10ra_site1_sap_22_mot_HHH_b1_00169_000000276_0001_1_18_H_._HHH_b1_00842_0001_0000200007_0000001_0_0001 (protein)
chain: SSSSDEEREELYEILEEVIKLASEGDEEEFEELVREAEELAKELGNWVVRHVLELLRRDLSSSSS
B21: il10ra_site1_normal_mot_HHH_b2_01397_000000078_0001_23_39_H_._HHH_b2_08075_0001_0000300026_0000002_0_af2pred_0001 (protein)
chain: SSSSDERVKLTLRFAEALAKHGDRRAVELLLRAARQLAERDGDEELEELIEEVEERVRELLSSSS
B22: il10ra_site1_normal_mot_HHH_b1_05357_000000034_0001_23_39_H_._HHH_b1_03625_af2_0001_0000700020_0000001_0 (protein)
chain: SSSSSDEKEVTHILIQAYAAANHGNPEEAEELLKEAKEIAEEINNERLKLSIEKVEEILRSSSSS
B23: il10ra_site1_sap_13_mot_HHH_b2_00943_af2_000000149_0001_1_17_H_._HHH_b1_02941_af2_0001_0000200003_0000001_0_0001 (protein)
chain: SSSSDVSREAYELSRRAAELHSEGNPEEARELLEEAEELLREAGDRVILHNVEYVLELLNSSSSS
B24: il10ra_site1_sap_14_mot_HHH_eva_0266_af2_000000000_0001_3_18_H_._HHH_b1_03321_0001_0000100001_0000001_0_0001 (protein)
chain: SSSSYEELKKLIERITRALREGNREEAQELIERVEELAEERNDWSARFVARVLQEALEANSSSSS
B25: il10ra_site1_normal_mot_HHH_b2_00475_000000107_0001_44_57_H_._HHH_b2_03520_0001_0000600038_0000001_0 (protein)
chain: SSSSDEEEVSHLLFRALELLFRGDKEEAEELVEEAKEIAEESNDPELQRYVEIAEHFVKAHSSSS
B26: il10ra_site1_normal_mot_HHH_b2_08186_000000021_0001_43_56_H_._HHH_b1_00125_0001_0000100002_0000001_0 (protein)
chain: SSSSSSDLEEEIEELLEELKQISDPERFAEVARRVLRLIYELGDEELLQELWEILKRLSSSSSSS
B27: il10ra_site1_normal_mot_HHH_b1_05670_000000169_0001_1_19_H_._HHH_b2_02857_0001_0000400035_0000001_1 (protein)
chain: SSSSDEDYRRAKELIELIVELLREGNPEEAKKVLEELRELAEENNNPVLEWSVRLLEEDINSSSS
B28: il10ra_site1_sap_27_mot_HHH_b1_05870_000000031_0001_1_20_H_._HHH_b2_06019_af2_0001_0000100004_0000001_0_0001 (protein)
chain: SSSSSDIEELLREAEELAEEGDPEEAARLLLEALKLIYERQDKELLQELWEVVRRVAEISSSSSS
B29: il10ra_site1_sap_19_mot_HHH_b2_03220_af2_000000223_0001_23_40_H_._HHH_b1_07213_0001_0000100001_0000001_0_0001 (protein)
chain: SSSSDEEQEELLRLLRKLVELLLRGDKEEAERLARELLELAEELNDEKVVHVVEDLEKTVSSSSS
B30: il10ra_site1_sap_24_mot_HHH_b2_00475_000000107_0001_44_57_H_._HHH_b1_04576_0001_0000500027_0000001_0_0001 (protein)
chain: DLLELAFELQRRQGTPPEDVIRALLYLAHAANDPERVELLEEVLKLLEDGDPERAEELLKEASKR
B31: il10ra_site1_sap_20_mot_HHH_b1_07100_000000193_0001_1_18_H_._HHH_b2_05849_0001_0000400035_0000001_0_0001_af2pred_0001 (protein)
chain: SSSSSERLELTIKFIEFLLEQGDPEAAKRLARAAAQIAKKDGDEELLRRIEELLEEAEELLSSSS
B32: il10ra_site1_normal_mot_1cde5897893f3d1588f92be3b001cdf2_0001_af2_000000130_0001_54_65_H_._HHH_b2_05871_0001_0000300015_0000001_1_af2pred_0001 (protein)
chain: SSSSSDEEVEERVEELLERLHHVDPKEAAQLLHEAARLAAELDNPELLELVFEAAEEVISSSSSS
B33: il10ra_site1_sap_30_mot_HHH_b1_02809_af2_000000277_0001_40_57_H_._HHH_b1_05733_0001_0000200016_0000002_0_0001 (protein)
chain: SSSSSEASRRIYELLRRIVELHHEGNPEEARELIEEAKELAEEAGDRVLLWVIEWLERLVNSSSS
B34: il10ra_site1_sap_21_mot_HHH_b1_04771_000000013_0001_40_56_H_._HHH_b1_05247_0001_0000500023_0000001_0_0001 (protein)
chain: SSSSDQEEELVRAAIRLIEQLIKNGNPEAARMILWAAEKLAKEINNPELLEELEELKELLNSSSS
B35: il10ra_site1_normal_mot_a6c796b944619e241e020fd597ddb6da_0001_af2_000000092_0001_15_31_H_._HHH_b2_01778_af2_0001_0000100002_0000002_0_af2pred_0001 (protein)
chain: SSSSSSSEEEQEVHALIFFARISDNEDAAKISLELAKKIAEEINNEELREEIEELEKELSSSSSS
B36: il10ra_site1_normal_mot_HHH_b2_01705_af2_000000069_0001_44_57_H_._HHH_b1_04218_af2_0001_0000400020_0000001_0 (protein)
chain: SSSSSSDSEELLEEAEELLKEIKDPEERTEVYRKFAEELVELGDREAIERLSELFIRASSSSSSS
B37: il10ra_site1_sap_19_mot_HHH_b1_00992_000000182_0001_23_40_H_._HHH_b1_02574_0001_0000200023_0000001_0_0001 (protein)
chain: SSSSDEEEELVRAALRLAEQAYENGDPEAAKRLLWAAEFLAREIGDEELEELVERVEEKISSSSS

Biological target: il10ra, Q13651
Sequence (Q13651 whole entry): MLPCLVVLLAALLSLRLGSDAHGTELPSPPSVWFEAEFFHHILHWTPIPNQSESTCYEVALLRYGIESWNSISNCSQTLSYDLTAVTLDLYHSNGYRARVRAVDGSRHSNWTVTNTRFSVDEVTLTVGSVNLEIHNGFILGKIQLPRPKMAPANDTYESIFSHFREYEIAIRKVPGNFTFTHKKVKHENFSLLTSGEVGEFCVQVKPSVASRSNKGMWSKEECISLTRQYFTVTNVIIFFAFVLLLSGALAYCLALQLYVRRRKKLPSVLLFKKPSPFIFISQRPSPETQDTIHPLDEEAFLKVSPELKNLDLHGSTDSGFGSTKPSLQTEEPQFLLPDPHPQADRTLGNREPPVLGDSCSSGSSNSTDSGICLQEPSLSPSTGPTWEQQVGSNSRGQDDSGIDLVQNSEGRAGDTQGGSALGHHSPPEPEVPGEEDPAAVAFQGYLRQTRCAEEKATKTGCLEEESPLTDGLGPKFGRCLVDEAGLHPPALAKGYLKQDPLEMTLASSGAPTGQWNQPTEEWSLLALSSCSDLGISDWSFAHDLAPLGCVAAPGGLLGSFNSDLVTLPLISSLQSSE
Assay: yeast display titration

Apparent Kd, inactive:
B1 no binding seen
B2 no binding seen
B3 no binding seen
B4 no binding seen
B5 no binding seen
B6 no binding seen
B7 no binding seen
B8 no binding seen
B9 no binding seen
B10 no binding seen
B11 no binding seen
B12 no binding seen
B13 no binding seen
B14 no binding seen
B15 no binding seen
B16 no binding seen
B17 no binding seen
B18 no binding seen
B19 no binding seen
B20 no binding seen
B21 no binding seen
B22 no binding seen
B23 no binding seen
B24 no binding seen
B25 no binding seen
B26 no binding seen
B27 no binding seen
B28 no binding seen
B29 no binding seen
B30 no binding seen
B31 no binding seen
B32 no binding seen
B33 no binding seen
B34 no binding seen
B35 no binding seen
B36 no binding seen
B37 no binding seen
